Results: PubChem BioAssay (EPA / NIEHS)
Inconclusive results are not listed. Active and inactive are the calls of the source. Rule for the calls: active = hit-call score of the fitted dose curve at least 0.9, where 1 is the maximum; inconclusive = response in the unintended direction; inactive = score below 0.9.

Columns and labels:
[1] = Tanguay_ZF_120hpf_SWIM_legacy: (Legacy) Oregon State University Tanguay Lab 120 Hour Post-fertilization zebrafish Assay for Swim Bladder Malformation (AID 2283654);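 note: swim bladder malformation in each larva scored yes or no under brightfield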
Procedure, shortened: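 Dechorionated Tropical 5D wild-type embryos, placed singly from 6 hpf, were statically exposed at 28C to 120 hpf with 0.64% DMSO final; swim bladder malformation was scored present/absent by brightfield microscopy, gain of signal relative to DMSO controls.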

[2] = Tanguay_ZF_120hpf_TRUN_legacy: (Legacy) Oregon State University Tanguay Lab 120 Hour Post-fertilization zebrafish Assay for Truncated Body (AID 2283655)
Procedure, shortened: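 Tropical 5D wild-type embryos, dechorionated with pronase at 4 hpf, were placed singly in wells at 6 hpf and statically exposed at 28C until 120 hpf, final DMSO 0.64%. Truncated body was scored present/absent by brightfield microscopy.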

[3] = Tanguay_ZF_120hpf_NC_legacy: (Legacy) Oregon State University Tanguay Lab 120 Hour Post-fertilization zebrafish Assay for Notochord and Tail Malformation (AID 2283656)
Procedure, shortened: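 Dechorionated Tropical 5D wild-type zebrafish embryos, one per well from 6 hpf, statically exposed to 120 hpf at 28C in 0.64% DMSO final. Notochord distortion scored present/absent by brightfield; dead embryos excluded.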

[4] = Tanguay_ZF_120hpf_TR_legacy: (Legacy) Oregon State University Tanguay Lab 120 Hour Post-fertilization zebrafish Assay for Touch Response (AID 2283667)
Procedure, shortened: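 Tropical 5D wild-type zebrafish embryos were exposed statically in sealed, foil-covered plates at 28C until 120 hpf, with 0.64% (vol/vol) final DMSO. Touch response was scored as present or absent; embryos that died were not scored.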

[5] = system: Thyroperoxidase (TPO), gene 54314; test: CCTE_Simmons_AUR_rTPO: CCTE's Amplex UltraRed Assay for Thyroperoxidase (TPO) Inhibition, Simmons Lab (AID 2283662);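 for AC50: potency for loss of signal meaning inhibition of peroxidase activity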
Procedure, shortened: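 Rat thyroid microsomal TPO + 25 uM AUR in 200 mM K phosphate; cpd 5 nM–87.5 uM [final], 8 conc, 0.5% DMSO; 300 uM H2O2 starts rxn; 37C dark 30 min; endpoint FI 544/590 nm; n=3.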

[6] = CCTE_Simmons_CellTiterGLO_HEK293T: Viability Assessment in CCTE's Assays for Thyroperoxidase (TPO) Inhibition, Simmons Lab (AID 2283665);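 for AC50: cells exposed to compound for 24 h before readout; actives reduce ATP signal below DMSO vehicle meaning cytotoxicity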
Procedure, shortened: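 HEK293T cells in DMEM with 1% FBS, dosed 24 h at 37C with 8 concentrations, 5 nM–87.5 uM final, 0.5% DMSO. ATP measured by CellTiter Glo luminescence; loss of signal vs DMSO, three biological replicates.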

[7] = read-out: ABC Transporter (ABCB1), ABCB1 (gene 5243); test: CLD_ABCB1_6hr: CellzDirect (CLD) Gene Expression Assay for ABC Transporter (ABCB1) at 6 hours (AID 2283659);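 note: hits raise ABCB1 transcript above the DMSO vehicle baseline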
Procedure, shortened: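 Primary human hepatocytes (two donor preparations) dosed daily for two days with chemicals at multiple concentrations, 0.2% DMSO vehicle; harvested 6 h post-dose. ABCB1 mRNA induction quantified by qNPA chemiluminescence; gain-of-signal fitted versus DMSO.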

[8] = read-out: Broad substrate specificity ATP-binding cassette transporter ABCG2 (Homo sapiens) (UniProt Q9UNQ0); test: CLD_ABCG2_6hr: CellzDirect (CLD) Gene Expression Assay for ABC Transporter (ABCG2) at 6 hours (AID 2283660)
Procedure, shortened: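 Primary human hepatocytes dosed daily with chemicals at multiple concentrations (0.2% DMSO vehicle), harvested 6 h after dosing. ABCG2 mRNA induction read by quantitative nuclease protection assay (qNPA) chemiluminescence; gain of signal fitted against DMSO baseline.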

[9] = read-out: xenobiotic metabolism (CYP1A1), CYP1A1 (gene 1543); test: CLD_CYP1A1_6hr: CellzDirect (CLD) Gene Expression Assay for xenobiotic metabolism (CYP1A1) at 6 hours (AID 2283661)
Procedure, shortened: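 Primary human hepatocytes from two donors, compound versus 0.2% DMSO vehicle. CYP1A1 mRNA measured 6 h after dosing by quantitative nuclease protection assay with chemiluminescent read-out; induction fitted relative to DMSO, cytotoxicity flagged by microscopy.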

[10] = read-out: xenobiotic metabolism (CYP1A2), CYP1A2 (gene 1544); test: CLD_CYP1A2_6hr: CellzDirect (CLD) Gene Expression Assay for xenobiotic metabolism (CYP1A2) at 6 hours (AID 2283663)
Procedure, shortened: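 Primary human hepatocytes from two donor preparations, dosed daily with multiple concentrations in 0.2% DMSO and harvested at 6 h. CYP1A2 mRNA induction measured by chemiluminescent qNPA, gain of signal fitted against DMSO; cytotoxicity flagged morphologically.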

[11] = read-out: xenobiotic metabolism (CYP2C9), CYP2C9 (gene 1559); test: CLD_CYP2C9_6hr: CellzDirect (CLD) Gene Expression Assay for xenobiotic metabolism (CYP2C9) at 6 hours (AID 2283664)
Procedure, shortened: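 Primary human hepatocytes dosed daily with test chemicals at multiple concentrations; harvested at 6 h. CYP2C9 mRNA induction measured by qNPA chemiluminescence. Gain of signal fitted against 0.2% DMSO vehicle; cytotoxicity annotated from phase-contrast morphology.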

[12] = read-out: alkyl and aryl transferase (GSTA2), GSTA2 (gene 2939); test: CLD_GSTA2_6hr: CellzDirect (CLD) Gene Expression Assay for alkyl and aryl transferase (GSTA2) at 6 hours (AID 2283666)
Procedure, shortened: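 Primary human hepatocytes from two donor preparations were dosed daily with fresh compound at multiple concentrations, 0.2% DMSO vehicle. GSTA2 mRNA was measured at 6 hours by qNPA chemiluminescence; induction fitted relative to DMSO, with cytotoxicity flagged morphologically.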

[13] = read-out: sulfotransferase (SULT2A), SULT2A1 (gene 6822); test: CLD_SULT2A_6hr: CellzDirect (CLD) Gene Expression Assay for sulfotransferase (SULT2A) at 6 hours (AID 2283669);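 note: hits raise transcript level above the DMSO vehicle baseline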
Procedure, shortened: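 Primary human hepatocytes from two donor preparations were dosed daily with chemicals or 0.2% DMSO and harvested at 6 h. Transcript induction read by qNPA chemiluminescence, fitted for gain of signal relative to DMSO; morphology-based cytotoxicity annotated.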

[14] = CLD_ACTIN_24hr: CellzDirect (CLD) Gene Expression Assay for Baseline Control (Actin) at 24 hours (AID 2283670)
Procedure, shortened: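 Primary human hepatocytes dosed over multiple concentrations with 0.2% DMSO vehicle; actin mRNA measured at 24 h by qNPA chemiluminescence. Background control endpoint, fitted as gain of signal versus DMSO.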

[15] = read-out: glucuronosyltransferase (UGT1A1), UGT1A1 (gene 54658); test: CLD_UGT1A1_6hr: CellzDirect (CLD) Gene Expression Assay for glucuronosyltransferase (UGT1A1) at 6 hours (AID 2283672)
Procedure, shortened: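 Primary human hepatocytes from two donor preparations, dosed with fresh solutions in 0.2% DMSO, harvested at 6 h. UGT1A1 mRNA measured by qNPA chemiluminescence; induction fitted upward versus DMSO.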

Measured: AC50

Chain of Broad substrate specificity ATP-binding cassette transporter ABCG2 (Homo sapiens) (Q9UNQ0 whole entry, looked up): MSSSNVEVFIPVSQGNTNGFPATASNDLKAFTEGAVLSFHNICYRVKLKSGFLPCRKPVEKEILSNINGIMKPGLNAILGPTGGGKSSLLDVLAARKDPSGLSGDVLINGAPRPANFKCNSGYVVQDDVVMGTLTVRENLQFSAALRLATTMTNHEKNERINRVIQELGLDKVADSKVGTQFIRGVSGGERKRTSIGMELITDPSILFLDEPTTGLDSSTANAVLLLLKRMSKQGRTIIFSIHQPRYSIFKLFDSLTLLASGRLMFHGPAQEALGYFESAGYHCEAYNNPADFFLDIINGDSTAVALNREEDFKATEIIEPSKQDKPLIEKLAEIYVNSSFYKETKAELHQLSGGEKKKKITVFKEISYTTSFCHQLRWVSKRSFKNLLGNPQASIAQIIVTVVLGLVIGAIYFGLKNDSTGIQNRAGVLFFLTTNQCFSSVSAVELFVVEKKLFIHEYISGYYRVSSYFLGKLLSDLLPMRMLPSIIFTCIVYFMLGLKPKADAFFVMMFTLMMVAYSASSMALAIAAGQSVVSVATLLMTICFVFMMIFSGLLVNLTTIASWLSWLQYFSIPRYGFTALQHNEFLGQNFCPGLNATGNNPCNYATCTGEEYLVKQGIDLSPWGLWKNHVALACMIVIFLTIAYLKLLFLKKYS

CCOC(=O)C(O)(c1ccc(Cl)cc1)c1ccc(Cl)cc1
inactive: [1] | [2] | [3] | [4]

Nc1ccc(-c2ccc(N)cc2)cc1
inactive: [1] | [2] | [3] | [4]

CCCN(CCC)N=O
inactive: [1] | [2] | [3] | [4]

CC#Cc1cc(C)nc(Nc2ccccc2)n1
inactive: [1]

C[C@]12CCC(=O)C=C1CC[C@@H]1[C@@H]2CC[C@@]2(C)[C@H]1CC[C@]2(C)O
inactive: [1] | [2] | [3] | [4]

CCCCCCCCOC(=O)c1ccccc1C(=O)OCCCCCCCC
inactive: [1] | [2] | [3] | [6] | [4]
active: [5] 11.8 µM

CCC(C)(c1ccc(O)cc1)c1ccc(O)cc1
active: [1] 43.1 µM | [2] 46.6 µM | [5] 1.86 µM | [6] 37.4 µM | [4] 42.4 µM

ClC1=C(Cl)[C@]2(Cl)[C@@H]3[C@H]4C[C@H]([C@@H]5O[C@H]45)[C@@H]3[C@@]1(Cl)C2(Cl)Cl
active: [4] 81.5 µM
inactive: [1] | [2] | [3]

CCC(C)c1cc([N+](=O)[O-])cc([N+](=O)[O-])c1O (stereo not given)
inactive: [1] | [2] | [3] | [4]

O=C(NC(=O)c1cc(F)c(F)cc1Cl)Nc1cc(F)ccc1N1CCC(C(=O)O)CC1
inactive: [1] | [2] | [3] | [4]

ClC1=C(Cl)[C@]2(Cl)[C@@H]3[C@@H]4C[C@@H]([C@H]5O[C@@H]45)[C@@H]3[C@@]1(Cl)C2(Cl)Cl
inactive: [1] | [3] | [4]

CN(C)c1nc(=O)n(C2CCCCC2)c(=O)n1C
not listed: [1] | [4] | [5] | [6]
inactive: all other assays above

Cc1cccc([N+](=O)[O-])c1
inactive: [1] | [2] | [3] | [4]

Cc1ccccc1[N+](=O)[O-]
inactive: [1] | [2] | [4]

C=CC(N)=O
inactive: [1] | [3]

Sc1ccccc1
inactive: [5] | [6]

Oc1ccc(Cl)cc1Cl
inactive: [1] | [2] | [3] | [4]

Cc1cc2c3c(c1)C(c1ccccc1)=N[C@@H](NC(=O)c1ccncc1)C(=O)N3CC2
inactive: [2] | [3] | [4]

CC(C)(c1ccccc1)c1ccc(O)cc1
inactive: [1] | [3] | [4]
active: [5] 3.55 µM | [6] 12.2 µM

ClC1=C(Cl)[C@]2(Cl)[C@@H]3[C@@H](Cl)[C@H]4O[C@H]4[C@@H]3C1(Cl)C2(Cl)Cl
inactive: [2] | [3] | [4]
